About 83,000 compounds went through this panel and 20% of them were active in at least one assay; those are over-represented in the sample as a whole.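 Method: cells in 96-well plates; compound added at one concentration; 48 h incubation; percent growth measured; values under 10 scored active.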 A number with no mark means an inactive call. Active and inactive are the calls of the source.
Tested on: MDA-MB-468 breast
Assay: NCI-60 one-dose screen, 48 h (100 = growth as untreated, 0 = no growth, -100 = all killed)
Details: 10 µM unless noted

Row | SMILES | growth
1 | COc1ccc(-c2cc(-c3cc(OC)c(OC)c(OC)c3)c(C#N)c(=O)n2CCCCCC(=O)NO)cc1 | 97.4%
2 | CCNc1nc(-c2ccc(F)cc2)c(C#N)c(=O)n1C | 45%
3 | COc1cc(/C=C\c2cc(OC)c(OC)c(OC)c2)cc(NC(=O)/C=C/c2cc(OC)c(OC)c(OC)c2)c1OC | 36%
4 | CC(=O)Nc1ccc2c(c1)Cc1c(F)c(F)c(F)c(F)c1-2 | 82.5%
5 | CN1CCN(Cc2ccc(NC(=O)c3cncc(C#Cc4cnc5ccc(N6CCOCC6)nn45)c3)cc2C(F)(F)F)CC1 | -70.8% (active)
6 | CCOC(=O)C1CCc2c(ccc3ccccc23)N1CCC#N (stereo not drawn) | 73.6%
7 | CC(C)Cc1cc(CNC(=O)C2[C@H]3CN(C(=O)c4ccccc4)C[C@@H]23)nn1-c1ccccc1 (stereo partly drawn) | 88.9%
8 | Cc1ccc(C(=O)Nc2nc3c(s2)CN(Cc2ccccc2)CC3)cn1 | 67.1%
9 | CCCCC[C@H]1CC=C2C(=O)C=C[C@@H]2CC=CCCCC(=O)O[C@@H](CCCCC)CC=C2C(=O)C=C[C@@H]2CC=CCCCC(=O)O[C@@H](CCCCC)CC=C2C(=O)C=C[C@@H]2CC=CCCCC(=O)O1 | 7.64% [8.75 µM] (active)
10 | OCc1nnn(-c2ccccc2)c1CO | 125%
11 | COC(=O)c1ccc(NC2=C(Cl)C(=O)c3nc(C)ccc3C2=O)cc1 | 56%
12 | FC(F)(F)c1cc(Nc2ccc3cc(OCCCN4CCOCC4)ccc3n2)ccc1Cl | 31.1%
13 | CCCCCCCCOC(=O)c1ccccn1 | 107%

— PubChem BioAssay (NCI)
